Screens deposited in PubChem by National Center for Advancing Translational Sciences (NCATS).
Only a selection was taken, and hits are over-represented in it overall.
Giardia kill – Giardia lamblia killing. Giardia lamblia trophozoite viability. activity change, % at 7.66 µM, hits read low. 0.15% of 340,000 active. AID 540267; in the data active means activity change below about -80%; inconclusive means between about -30% and that limit;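 further: parasites exposed to compound for two days anaerobically before the ATP read; on the % scale 0 is the no-effect control and ±100 the full control effect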
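ATP-content bioluminescence gauges trophozoite survival. Cells (100/well) receive compound and incubate anaerobically for 48 hrs at 37 deg C; detection reagent follows for 15-30 min at room temperature.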
VP16 counter – inhibits Gal4-VP16 luciferase reporter, ROR gamma counter-screen; Drosophila S2 Gal4-VP16 UAS-luciferase, luminescence, 20 h; Potency, µM (highest dose often 53.6 µM), for inactives: at the top dose activity, negative = inhibition, hits mostly inhibitors; 3.5% of 310,000 active; AID 2546;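 further: Gal4-VP16 expression switched on by copper sulfate through the metallothionein promoter; potency means the concentration at half of the fitted maximal effect; on the % scale 0 is the no-effect control and ±100 the full control effect; nearly all actives have a fitted effect of over 50% in size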
a7 integrin act – integrin-mediated muscular dystrophy alleviation activation; alpha7betagal myoblasts, beta-gal FDG fluorescence, 48 h; Potency, µM (titrated, usually from 38.3 µM), without a hit: at the highest dose activation, most hits filed as activators; 0.064% of 350,000 active; AID 624291;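 further: potency means the concentration at half of the fitted maximal effect; 100% = response of the positive control SU9516; nearly all actives have a fitted effect of over 60% in size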
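alpha7betagal+/- myoblasts (passage 13, 250/well) treated 48 h at 37C with compounds at 1:260 dilution of DMSO stock. Lysed, then beta-galactosidase activity read as FDG fluorescence (ex 480/em 540) after 30 min, with pre-read for autofluorescence.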
RORgamma inh – inhibitors of mouse ROR gamma transcriptional activity; 5.4% of 310,000 active; AID 2551; Potency, µM (top dose mostly 53.6 µM), for the others: at the top dose activity change, negative = inhibition, hits mostly inhibitors; Drosophila S2 Gal4-RORgamma UAS-luciferase reporter, 20 h; further: potency means the concentration at half of the fitted maximal effect; on the % scale 0 is the no-effect control and ±100 the full control effect; nearly all actives have a fitted effect of over 60% in size
Target sequence (P51450 whole entry, looked up, the tested form may be a part): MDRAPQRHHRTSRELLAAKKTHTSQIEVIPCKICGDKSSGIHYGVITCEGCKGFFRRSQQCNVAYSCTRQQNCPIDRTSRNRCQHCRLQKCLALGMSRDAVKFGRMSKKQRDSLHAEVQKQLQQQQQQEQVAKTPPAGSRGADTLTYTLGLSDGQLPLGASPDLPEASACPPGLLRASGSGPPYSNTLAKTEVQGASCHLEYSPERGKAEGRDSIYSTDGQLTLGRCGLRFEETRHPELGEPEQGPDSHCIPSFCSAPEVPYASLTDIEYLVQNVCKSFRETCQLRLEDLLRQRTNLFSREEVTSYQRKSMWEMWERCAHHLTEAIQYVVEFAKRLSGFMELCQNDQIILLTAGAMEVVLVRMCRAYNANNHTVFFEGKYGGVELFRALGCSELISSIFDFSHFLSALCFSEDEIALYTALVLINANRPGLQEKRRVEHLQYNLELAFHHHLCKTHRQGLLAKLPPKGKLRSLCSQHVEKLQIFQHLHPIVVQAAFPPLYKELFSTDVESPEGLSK
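Stably transfected Drosophila Schneider cells are the test system, with ROR gamma fused to Gal4 and luciferase under UAS control; luminescence is read after 20 hr of 700 uM copper sulfate induction at ambient temperature.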
ERG-DNA inh – inhibitors of human ERG Ets domain-DNA interaction; fluorescence polarization, His-ERG Ets domain / labelled DNA; Potency, µM (doses to about 76.9 µM), for inactives: at the highest dose FP activity, negative = inhibition, most hits filed as inhibitors; 0.028% of 370,000 active; AID 624246; active means well fitted inhibition curve with a large enough effect in the polarisation, with a control signal flat; inconclusive means small, poorly fitted or top-dose-only effect, or effect the other way, or a change in a side signal; inactive means no such curve, though single readings can be large or run the other way; the % refers to the polarisation;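 further: polarization taken with two DNA probes labelled with fluorescein and Texas red; potency means the concentration at half of the fitted maximal effect; % of control where 0% means no effect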
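His-tagged ERG Ets domain (1 uM in the protein solution; 300mM KCl, 50mM Tris-HCl, 1mM EDTA, 1mM DTT, pH 7.5) received compound, then a probe mix of 5 nM fluorescein-DNA and 100nM Texas-615-DNA. Fluorescence polarization was read for both dyes.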
Active calls of the source: *; ? = inconclusive; nt = no result given; [ ] = dose if it differs, or a comment. Unless noted, the call rests on the fitted dose curve; in most records, active means well fitted curve in the direction sought with a large enough effect; inconclusive means small, poorly fitted or top-dose-only effect, or another doubt; inactive means no such curve, though single readings can be large; an effect the other way counts as inactive or inconclusive.

SMILES	Giardia kill	VP16 counter	a7 integrin act	RORgamma inh	ERG-DNA inh
O=C(Nc1ccc2c(c1)CCCN2C(=O)c1cccs1)c1ccccc1Cl	nt	nt	nt	nt	-1%
CCOC(=O)c1sc2ncnc(NCc3ccco3)c2c1C	1	11µM*	-27%	7.9µM*	1%
Cc1cc(NC2CCCC2)n2ncc(-c3ccccc3)c2n1	-24	8.9µM*	-23%	7.1µM*	-7%
CCCn1c(=O)c2ccccc2n2c(=S)[nH]nc12	-3	-6%	43%	-9%	-2%
N#C/C(=C\c1ccc(-c2cccc([N+](=O)[O-])c2)o1)C(=O)Nc1nc(-c2cccs2)cs1	2	-8%	7%	7%	-12%
COc1ccc(NC(=O)CC2C(=O)N(c3ccc(F)cc3)C(=S)N2NC(=O)c2ccccc2)cc1 (centres undefined)	3	?	-3%	13µM*	9%
CCOC(=O)C1(CCc2ccccc2)CCN(C(=O)[C@@H]2C[C@@H](C)NC(=S)N2)CC1	1	?	12%	11µM*	?
O=C(Nc1ccc(-c2nc3ccccc3o2)c(O)c1)c1cc(-n2cnnc2)ccc1Cl	-6	?	-15%	8.9µM*	12%
CC(=O)c1ccc(-n2cc(-c3ccc(C(C)(C)C)cc3)[n+]3c2SCCC3)cc1	-9	11µM*	-54%	-22%	-3%
Cc1ccc(NC(=O)COC(=O)c2ccco2)cc1	-3	10%	32%	1%	4%
COc1ccc(NC(=S)N2CCCC2)cc1OC	17	4%	-3%	0%	-3%
COc1ccc(-c2cc3nc(CCl)[nH]c(=O)c3s2)cc1	?	10µM*	-66%	?	9%
Cc1oc(-c2ccccc2Cl)nc1CN1CCCCC1CO (centres undefined)	35	9%	8%	-10%	-5%
Cc1ccc(O)c(C(=O)c2cnn(C(=O)COc3ccccc3C#N)c2)c1	nt	-5%	nt	7%	nt
CCOc1ccccc1NC(=S)Nc1ncccc1C	-3	7.1µM*	-20%	7.1µM*	nt
Cn1ccc(C(=O)Nc2cccnc2Cl)n1	-5	nt	10µM*	nt	2%
CN(C)Cc1c(C(=O)N/N=C/C=C/c2ccccc2)nnn1-c1nonc1N	-6	?	-13%	?	-2%
COC(=O)c1ccc2nc(NC(=O)C3CCCCC3)sc2c1	-21	-2%	?	-17%	4%
Cc1cc(NC(=O)CCS(=O)(=O)c2nc(-c3ccccc3)cc(C(F)(F)F)n2)no1	-7	7%	-67%	-4%	7%
Cn1c(=O)oc2cc(S(=O)(=O)N3CCCC(C(=O)NCCc4ccccc4)C3)ccc21 (centres undefined)	nt	nt	nt	nt	0%
O=C1C(c2[nH]c3ccc(S(=O)(=O)O)cc3c2O)=Nc2ccc(S(=O)(=O)O)cc21	nt	2%	nt	6%	nt
O=C1c2ccccc2C(=O)N1CCC#C/C=C1\c2ccccc2C(=O)N1c1ccccc1	nt	nt	-20%	nt	nt
Cn1cc(S(=O)(=O)N2CCc3ccccc32)cc1C(=O)NC(C)(C)C	-10	5µM*	-26%	-6%	-1%
COc1ccc(NS(=O)(=O)c2ccc(-c3cnc(C4CC4)o3)cc2)cc1OC	1	7.1µM*	-5%	?	0%
Cc1ccc(CNC(=O)c2ccccc2NC(=O)CN2CC(C)OC(C)C2)cc1 (centres undefined)	9	-1%	-18%	2%	3%
SMILES	Giardia kill	VP16 counter	a7 integrin act	RORgamma inh	ERG-DNA inh
COc1ccc(C(=O)CC(=O)C(=O)Nc2ccccc2C(F)(F)F)cc1	9	7.1µM*	6%	6.3µM*	-7%
S=c1[nH]nc(Cc2cccs2)n1-c1ccccc1	5	?	24%	11µM*	nt
C/C(=N\NC(=O)c1csc(C)c1C)c1ccc(Cl)s1	-2	-3%	-6%	-7%	9%
Cc1nnc(NC(=O)C2COc3ccccc3O2)s1 (centres undefined)	-10	3%	11%	-26%	-4%
COC(=O)c1ccccc1NC(=S)NC(=O)C1CC1	1	-20%	-4%	13µM*	-4%
CCOC(=O)c1cc([N+](=O)[O-])sc1NC(=O)CC	-86*	?	17%	23%	1%
COc1ccc(-n2c(Cc3cccn3C)nnc2SCC(=O)Nc2ccc(C)c(Cl)c2)cc1	7	11µM*	11%	?	-7%
Cc1ccc(-c2nc3cc(C)ccc3o2)cc1	-24	14µM*	-16%	11µM*	-4%
[O-][n+]1c2cc(C(F)(F)F)ccc2c2n1CCN=C2c1ccc(Cl)cc1	-89*	nt	2%	nt	2%
O=S(=O)(NCc1ccncc1)c1ccc(F)c(F)c1	nt	nt	-24%	nt	nt
Cc1cc(NC(=O)CCC(=O)N(c2ccc(F)cc2)C(C(=O)NC2CCCC2)c2cccnc2)no1 (centres undefined)	2	-11%	-9%	-17%	-23%
CCN(c1cccc(C)c1)c1ncnc2c1cnn2-c1cccc(Cl)c1	nt	nt	nt	nt	0%
O=[N+]([O-])c1ccc(/C=C2\CCC(C3=CCCC3)=C2N2CCOCC2)cc1	-3	4µM*	-29%	?	5%
CSc1ccccc1NC(=O)c1ccccn1	4	1.3µM*	-36%	0.45µM*	0%
CCc1ccc(OCCCCn2c(CCNC(=O)C3CCCCC3)nc3ccccc32)cc1	-2	nt	nt	nt	nt
COc1ccc(C(=O)/C=C/c2ccc(OC)cc2OC)c(O)c1	13	21%	2%	0.79µM*	1%
CN(C)/C=C/C(=O)c1ccc(Cl)cc1	27	-99%	3%	?	5%
CCOC(=O)c1ccc(Nc2nc(N)c3cc(OC)c(OC)cc3n2)cc1	?	?	-64%	-43%	10%
CCOc1cc(-c2nc3ccccn3c2NCC2CCCO2)ccc1O (centres undefined)	11	?	0%	13%	-4%
CCOc1ccc(C(C)C)cc1S(=O)(=O)Nc1cccc(-c2ccc(N3CCOCC3)nn2)c1	nt	nt	nt	nt	3%
CCn1c(C)nc2cc(S(=O)(=O)C(F)(F)C(F)C(F)(F)F)ccc21 (centres undefined)	7	4µM*	-53%	-25%	-8%
CNC(=S)N/N=C/c1c2ccccc2c(Cl)c2ccccc12	-17	5µM*	14%	4.5µM*	10%
Cc1ccc(Nc2c(-c3ccccn3)nc3ccc(C)cn23)cc1	4	?	-44%	13µM*	-2%
CC(=O)c1sc(NC(=O)C2(F)C(F)(F)C(F)(F)C(F)(F)C(F)(F)C2(F)F)nc1C	0	3.5µM*	-77%	4µM*	nt
COc1ccc(NC(=S)N2CCN(C(c3ccccc3)c3ccccc3)CC2)cc1OC	14	13µM*	?	8.9µM*	0%
Cc1c(Cl)cccc1NC(=S)NCCc1ccc(Cl)cc1	12	3.2µM*	18%	5.6µM*	4%
Cc1onc(-c2ccccc2Cl)c1C(=O)NC(=S)NCCc1ccccc1	-14	20µM*	-8%	10µM*	-5%
COC(=O)c1[nH]c2ccc(C)cc2c1NC(=O)CN1CCN(Cc2ccccc2)CC1	-18	-2%	-14%	8%	-16%
